In the library only some 2.2% were active in any assay of this set; here they are far more common.
TrxR1 substrate = qHTS Assay for Substrates of Mammalian Selenoprotein Thioredoxin Reductase 1 (TrxR1): qHTS. Thioredoxin reductase 1, cytoplasmic (Rattus norvegicus), O89049. purified TrxR1 substrate turnover, NADPH consumption readout. Potency, µM (series often up to 114 µM), inactives show top-dose activity change, negative = substrate turnover. 390,000 tested, 0.01% active. AID 588456, 2011; further: potency means the concentration at half of the fitted maximal effect; on the % scale 0 is the no-effect control and ±100 the full control effect; nearly all actives have a fitted effect of over 50% in size
Target sequence (O89049 whole entry, looked up): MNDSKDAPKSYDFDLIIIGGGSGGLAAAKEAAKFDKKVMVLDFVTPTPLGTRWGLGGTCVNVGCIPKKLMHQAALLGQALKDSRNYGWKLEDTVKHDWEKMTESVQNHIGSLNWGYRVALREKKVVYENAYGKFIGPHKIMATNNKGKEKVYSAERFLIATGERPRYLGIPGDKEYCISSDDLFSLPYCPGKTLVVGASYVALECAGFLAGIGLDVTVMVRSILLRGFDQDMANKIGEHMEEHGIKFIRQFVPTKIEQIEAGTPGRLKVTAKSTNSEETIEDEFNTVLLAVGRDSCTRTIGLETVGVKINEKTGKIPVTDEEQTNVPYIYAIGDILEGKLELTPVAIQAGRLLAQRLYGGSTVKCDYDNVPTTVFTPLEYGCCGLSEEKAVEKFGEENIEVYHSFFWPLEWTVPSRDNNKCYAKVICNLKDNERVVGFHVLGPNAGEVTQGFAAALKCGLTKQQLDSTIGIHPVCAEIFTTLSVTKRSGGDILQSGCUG
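Rat TrxR1, dispensed at 90 nM, was prereduced with 400 uM NADPH (final) for 5 min at ~22 deg C, then incubated with compound 15 min before 400 uM selenite. A first-read NADPH fluorescence drop versus no-compound background flagged substrates.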
IL2 activator = qHTS of IL-2 Activators; activation, % (series mostly up to about 46 µM); 360,000 tested, 0.065% active; IL-2 activation reporter assay, cell-based qHTS; stimulated with anti-CD3/CD4/CD28 beads; in transgenic mouse T cells; in the data active means activation above about 50%; inconclusive means mostly about 30% to 49%; further: 0% is about no effect
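Screening format: compound pinned onto unstimulated transgenic mouse T cells, 60 min incubation, then anti-CD3/anti-CD4/anti-CD28 bead stimulation for 18 hours at 37 degrees C, followed by EGFP and DsRed detection.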
IDH1 R132H inh = qHTS for Inhibitors of mutant isocitrate dehydrogenase 1 (IDH1): qHTS. Isocitrate dehydrogenase [NADP] cytoplasmic (Homo sapiens), O75874. IDH1-R132H enzyme, NADPH consumption, diaphorase/resazurin fluorescence. Potency, µM (titrated, usually from 76.6 µM), without a hit: at the highest dose activity change, negative = inhibition, actives largely listed as inhibitors. 390,000 tested, 0.093% active. AID 602179, 2012; further: potency means the concentration at half of the fitted maximal effect; on the % scale 0 is the no-effect control and ±100 the full control effect; nearly all actives have a fitted effect of over 65% in size
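IDH1-R132H (0.5 ug/mL) preincubated 30 min with compound, then NADPH (0.016 mM) and alpha-KG (2 mM) added; 80 min at RT, pH 7.5. Remaining NADPH coupled via diaphorase/resazurin to fluorescence (540/590 nm); concentration-response curves normalized to no-enzyme control.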
Giardia kill = Small Molecules that selectively kill Giardia lamblia: qHTS | AID 540267, 2011 | activity change, % at 7.66 µM, hits read low | 340,000 tested, 0.15% active | Giardia lamblia trophozoite viability; in the data active means activity change below about -80%; inconclusive means between about -30% and that limit;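 further: parasites exposed to compound for two days anaerobically before the ATP read; on the % scale 0 is the no-effect control and ±100 the full control effect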
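Killing of trophozoites was scored by loss of ATP luminescence after a 48 hrs anaerobic exposure to compounds at 37 deg C, using 100 cells per well.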
rTrxR1 inhibitor = qHTS Assay for Inhibitors of Mammalian Selenoprotein Thioredoxin Reductase 1 (TrxR1): qHTS; Thioredoxin reductase 1, cytoplasmic (Rattus norvegicus), O89049; Potency, µM (top dose mostly 114 µM), inactives show at the top dose activity change, negative = inhibition, most hits filed as inhibitors; recombinant rTrxR1, NADPH fluorescence consumption, selenite substrate; 390,000 tested, 1% active; AID 588453, 2011; further: potency means the concentration at half of the fitted maximal effect; on the % scale 0 is the no-effect control and ±100 the full control effect; nearly all actives have a fitted effect of over 65% in size
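Rat TrxR1 (90 nM in the dispensed reagent) was pre-reduced with 400 uM NADPH for 5 min at room temperature, then incubated with compound for 15 min. After 400 uM selenite was added, NADPH fluorescence (Ex 340/Em 450 nm) was followed for 8 min.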
BRCA1 expr act = qHTS Assay to Identify Small Molecule Activators of BRCA1 Expression | MCF7-BRCA1-FFLuc reporter, luminescence, 48 h; response scale: scaled: vehicle 0%, 10 µM genistein 100% | Potency, µM (top dose mostly 46.1 µM), inactives show at the top dose activation, hits mostly activators | 380,000 tested, 1.1% active | AID 624202, 2012; further: potency means the concentration at half of the fitted maximal effect; nearly all actives have a fitted effect of over 80% in size
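Activators of BRCA1 expression were detected as increased firefly luciferase luminescence in engineered MCF7 cells after 48 h compound incubation. Signals were scaled to genistein 10 microM as full activation.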
Numbers without * were called inactive; i = inactive; u = inconclusive; x = no result given; [ ] = remark or other dose. Unless noted, the call rests on the fitted dose curve; in most records, active means well fitted curve in the direction sought with a large enough effect; inconclusive means small, poorly fitted or top-dose-only effect, or another doubt; inactive means no such curve, though single readings can be large; an effect the other way counts as inactive or inconclusive.

SMILES	TrxR1 substrate	IL2 activator	IDH1 R132H inh	Giardia kill	rTrxR1 inhibitor	BRCA1 expr act
Cc1ccc(C)c(-c2nnc(NC(=O)c3ccc([N+](=O)[O-])o3)o2)c1	-19%	-3	4%	-85*	u	-84%
CN1C(=O)/C(=C2\SC(=S)N(CCCCCC(=O)O)C2=O)c2ccccc21	1%	2	4%	7	-10%	-34%
CN(C)c1ccc(/C=C/c2cc3ccccc3cn2)cc1	-8%	x	x	x	-15%	x
CCc1ccc2occ(CC(=O)Nc3c(C(=O)Nc4ccc(C)cc4)oc4ccccc34)c2c1	9%	x	-9%	x	89µM*	x
Cc1ccc(Cn2c(C)c3cnn(CC(=O)NC4CCCC4)c(=O)c3c2C)cc1	-3%[57.1 µM]	-2	-8%	-5	-3%[57.1 µM]	54%
Cc1ccc(Nc2ncc3c(n2)CC(C)(C)CC3=O)cc1	-9%	1	-7%	8	24%	2µM*
CCOc1ccc(C(=O)Nc2cc(-c3nc4ccccc4o3)ccc2C)cc1Cl	4%	x	x	x	13%	x
N#CC1(NC(=O)COC(=O)c2cc(O)c3ccccc3c2O)CCCCC1	-2%	0	18%	-8	28µM*	-70%
c1cc2c(cc1CNc1ccc(N3CCOCC3)cc1)OCO2	-1%[57.1 µM]	0	x	13	-19%[57.1 µM]	4.5µM*
Cn1nc(-c2cccnc2)nc2c(=O)n(C)c(=O)nc1-2	u	x	x	-86*	-21%	-80%
COc1ccc2c(CNCCc3ccc(SC)cc3)c(C(=O)O)n(Cc3ccc(F)cc3)c2c1	2%	x	0%	x	9%	-61%
COc1cccc(NC(=O)c2oc3ccccc3c2NC(=O)c2ccccc2C)c1	23%	x	-27%	x	22%	x
CCCc1c(C)c2ccc(OCC(C)=O)cc2oc1=O	197%	-1	3%	-9	u	5.6µM*
O=C(NCCc1nc2ccccc2n1CCCOc1ccc2ccccc2c1)C1CCCCC1	6%[0.0914 µM]	x	x	6	15%	-9%
O=C(CN1C(=O)NC2(CCCCC2)C1=O)Nc1ccc2c(c1)OCCCO2	10%	0	-4%	1	24%	5µM*
CCOC(=O)c1cc2c(=O)c3cc(C)ccc3oc2nc1C	-1%	0	-22%	-17	20%	11µM*
CCO[C@@H]1OC(C(=O)NCc2ccccc2)=C[C@H](C)[C@H]1CCCO	-2%	0	12%	u	-8%	4%
CC(NC(=O)/C(C#N)=C/c1ccco1)c1ccccc1 (stereo not given)	-12%	0	3%	-3	2%	0%
O=C(/C=C/c1ccc([N+](=O)[O-])cc1)c1cccnc1	-4%	-5	5%	-13	32µM*	-18%
Cc1ccc(NC(=O)N2CCC(c3ccccc3)C2)cc1C (stereo not given)	-6%	-3	13%	1	8%	2.8µM*
S=C(Nc1ccccc1)c1ccccn1	-6%	-1	0%	-27	4%	10µM*
Nc1nc(CN2CCCCCC2)nc(Nc2ccccc2)n1	6%[57.1 µM]	1	-6%	-3	16µM*	9%
CC1(C)CC(=O)C(C2C3=C(CC(C)(C)CC3=O)Oc3ccc4ccccc4c32)C(=O)C1 (stereo not given)	-4%[57.1 µM]	0	2%	-5	-4%[57.1 µM]	7.9µM*
Cc1cc(NC(=O)Nc2ccc(C)c(C)c2)no1	6%[57.1 µM]	6	8%	9	6%[57.1 µM]	7.9µM*
CCN(c1ccc(OC)cc1)S(=O)(=O)c1ccc2[nH]c3c(c2c1)CCCCC3	1%	x	-8%	x	16%	-69%
SMILES	TrxR1 substrate	IL2 activator	IDH1 R132H inh	Giardia kill	rTrxR1 inhibitor	BRCA1 expr act
Nc1ccc2nc(-c3cccnc3)[nH]c2c1	-23%[57.1 µM]	0	7%	3	10%[57.1 µM]	23%
O=C(Nc1sc2c(c1C(=O)NCc1ccccc1)CCCC2)c1cc(=O)c2ccccc2o1	8%	x	-13%	x	23%	x
Cc1cc2nc(-c3ccc(OCc4ccccc4F)cc3)cc(C(F)(F)F)n2n1	31%	x	-3%	x	20%	21%
CCc1cc(C(=O)Cc2cnn(-c3ccccc3)c2)c(O)cc1O	-2%	-3	7%	-13	3%	-18%
NC[C@H]1O[C@@H](n2cnc3c(N)ncnc32)[C@H](O)[C@@H]1O	2%[57.1 µM]	x	x	x	24%[57.1 µM]	x
Oc1ccc(-c2nnc(SCc3ccccc3)o2)cc1	-11%	0	-14%	-9	-6%	10µM*
CCc1nc(SCc2ccc(F)cc2)n[nH]1	1%	-2	6%	10	27%	u
Cc1c(Cl)cccc1N1CCn2c1nc1c2c(=O)n(CC(=O)O)c(=O)n1C	-5%	x	-4%	x	8%	0%
Cc1ccc(S(=O)(=O)c2cn(C)c3cc(N4CCCCCC4)c(F)cc3c2=O)cc1	6%	x	2%	x	12%	x
C/C(=N\OCC(=O)NCC(F)(F)F)c1cc2ccccc2o1	-4%	1	3%	-10	-2%	13µM*
COc1ccc(C(=O)Nc2cccc(-c3cnc4ccccc4n3)c2)cc1	0%	-1	2%	3	2%	4µM*
Cc1ccc(NC(=O)CCn2nnc3ccccc32)cc1	-5%	0	-1%	3	5%	11µM*
O=C(COC(=O)CNC(=O)C1CCCCC1)NC1CC1	3%	x	x	55	9%	0%
COC(=O)c1ccc(OCC2c3cc(OC)c(OC)cc3CCN2C(=O)c2cccc(C)c2)cc1 (stereo not given)	-7%[57.1 µM]	x	-6%	x	-7%[57.1 µM]	-30%
C=CCn1c(NCc2ccc(OC)cc2O)nc2ccccc21	-8%	0	0%	22	-5%	13µM*
COC1C(CO)OC(n2c3c(Cl)cccc3c3c4c(c5c6cccc(Cl)c6[nH]c5c32)C(=O)NC4=O)C(O)C1O (stereo not given)	-4%[11.4 µM]	62*	1%	10	-7%[11.4 µM]	-82%
O=C(c1ccco1)N1CCN(C(=O)c2ccc(-c3ccc([N+](=O)[O-])cc3)o2)CC1	-12%	-4	8%	-7	7.1µM*	1%
C=CCCC1CN(Cc2ccco2)S(=O)(=O)c2c(F)cccc2O1 (stereo not given)	-3%	0	-3%	6	40µM*	-2%
Cc1c(NC(=O)c2cccs2)cccc1C(=O)O	-3%	4	5%	15	-3%	83%
CS/C(=N\S(=O)(=O)c1ccc(F)cc1)c1ccccc1	-2%	x	x	3	7%	-5%
Cn1cnc([N+](=O)[O-])c1Sc1nc2ccccc2[nH]1	6%[57.1 µM]	-5	1%	-18	3.5µM*	-30%

Screening results as filed in PubChem.
